Screening results as filed in PubChem BioAssay.
Most compounds without a hit are left out; they make up all but 4.6% or so of the library.
tim23-1 inh: tim23-1 yeast growth inhibition; S. cerevisiae tim23-1 growth, BacTiter-Glo luminescence, 24 h; inhibition, % at 20 µM; actives 1.3% (n = 330,000);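 active = growth inhibition of the mutant yeast at or above 50%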;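 note: temperature-sensitive mutant grown at 25 °C; plate controls were DMSO-treated mutant yeast for no effect and medium wells lacking yeast for full effect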
NALP3 yeast inh: NALP3 inhibition in yeast; AID 2825; Yeast reconstituted NLRP3/ASC/caspase-1, beta-gal luminescence, 24 h; actives 0.39% (n = 330,000); inhibition, % at 10 µM;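 active = inhibition of 50% or more; inactive = inhibition below 50%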;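 note: plate controls were induced DMSO wells for no effect and uninduced yeast grown without galactose for full effect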
SKKanGAS inh: inhibitors of SKKanGAS S. pyogenes growth in kanamycin (SK-promoter or general growth effect); BacTiter-Glo, 6 h; inhibition, % at 7.5 µM; actives 1.3% (n = 300,000); AID 1662;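 active = mean replicate score, as percent of positive control median, at least 50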;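 note: strain carries kanamycin resistance gene driven by streptokinase promoter and grows in 40 µg/ml kanamycin; loss of luminescence reflects streptokinase promoter inhibition or plain growth inhibition; 0% = median of DMSO wells and 100% = positive control at its reference dose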
TIM10 inh: TIM10 yeast growth inhibition. AID 463195. actives 1.4% (n = 330,000). inhibition, % at 10 µM. S. cerevisiae TIM10 strain growth, BacTiter-Glo luminescence, 24 h;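 active = inhibition of 40% or more at the single tested concentration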;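 note: wild-type TIM10 isogenic control strain grown at permissive 25 °C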
tim10-1 inh: inhibits growth of tim10-1 mutant yeast; S. cerevisiae tim10-1 ts strain growth, BacTiter-Glo, 24 h; inhibition, % at 20 µM; actives 2.2% (n = 330,000);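 active = inhibition of at least 40%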;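 note: mutant grown at 25 °C; 0% = DMSO wells with yeast and 100% = wells holding no yeast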
tim10-1 confirm: tim10-1 yeast growth inhibition, confirmed; shares compounds with tim10-1 inh; S. cerevisiae tim10-1 ts strain growth, BacTiter-Glo, 24 h; inhibition, % at 20 µM; actives 56% (n = 7,400);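 active = inhibition of yeast growth at or above a set limit in either of two repeat tests at 20 µM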;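 note: tim10-1 mutant grown at permissive 25 °C to find synthetic lethal compounds; 0% = DMSO yeast wells and 100% = medium wells without yeast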
Active calls of the source: *; x = no result given.

SMILES	tim23-1 inh	NALP3 yeast inh	SKKanGAS inh	TIM10 inh	tim10-1 inh	tim10-1 confirm
Cc1c(Cl)cccc1NC(=O)c1cccc(OC(F)F)c1	46	26	4	35	47*	48*
S=c1[nH]nc(-c2ccccc2)n1/N=C/c1ccc(Cl)cc1	x	x	5	x	x	x
CC1CC2=C(NC(=S)NC2c2ccc(F)cc2)/C(=C/c2ccc(F)cc2)C1 (configuration not stated)	37	8	29	29	46*	28
COc1ccc(CN(C)C(=O)Cc2ccc(OC)c(S(=O)(=O)N3CCOCC3)c2)cc1	-3	-1	0	-9	3	x
CCNC(=O)COC(=O)c1cccc(Br)c1	1	-1	-3	9	2	x
Cn1c(/C=C/c2ccc(Cl)cc2)c([N+](=O)[O-])c(=O)n(C)c1=O	32	37	2	19	35	x
c1ccc(Cn2c(SCc3nc4ccccc4s3)nnc2-c2ccco2)cc1	36	26	4	-6	17	x
O=C(Nc1cccnc1Cl)c1cc(-c2cccc(O)c2)on1	-15	1	1	-1	-21	x
COc1ccc(-c2cc(-c3ccccc3)n3ncnc3n2)cc1	31	36	-4	31	49*	22
Cc1oc2c(Cl)c(Cl)c(O)c(CN(C)C)c2c1C(=O)c1ccc(Cl)cc1	45	18	39	38	49*	53*
O=C(c1ccc2nc(N3CCOCC3)sc2c1)N1CCC(Cc2ccccc2)CC1	49	41	-1	39	54*	43*
COc1ccc(N(CC(=O)Nc2ccc(C)c(C)c2)S(=O)(=O)c2c(C)noc2C)cc1	44	-8	1	13	45*	8
COCCOc1cc(Nc2nnc(C(F)(F)F)s2)c(Cl)cc1Cl	29	-22	0	23	46*	27
O=C1CC(N2CCN(c3ccccc3Cl)CC2)C(=O)N1c1ccccc1 (configuration not stated)	11	17	-4	-12	49*	19
CCOC(=O)Nc1ccc(N2CCOCC2)c(S(=O)(=O)Nc2ccc(Cl)cc2)c1	31	16	x	-12	-25	x
Cc1ccc2cccnc2c1N	3	-1	-4	-1	-1	x
Cc1cc(C)c2c(NC(=S)NC(=O)c3ccccc3)nn(C)c2n1	28	15	-1	4	50*	21
O=C(CCNC(=O)c1ccccc1Cl)Nc1nc(-c2ccccc2Cl)cs1	28	6	4	1	40*	20
S=C1NC2=C(CCC/C2=C\c2ccc(Cl)cc2)C(c2ccc(Cl)cc2)N1 (configuration not stated)	13	12	-11	22	35	x
CCNC(=S)NNC(=O)c1ccccc1OC(F)F	9	13	3	2	7	x
Cc1cc(/C=N/n2cnnc2)c(C)n1-c1ccc(OCc2ccccc2F)cc1	36	10	25	39	46*	-3
CC(C)(C)OC(=O)N[C@@H](Cc1ccccc1)c1nnc(SCC(=O)O)o1	12	0	-1	-1	0	x
CN(CC(=O)Nc1cccc(S(=O)(=O)N2CCCC2)c1)Cc1ccccc1	4	17	x	3	-1	x
CSc1ccc(-c2nc3cnccn3c2Nc2ccc3c(c2)OCO3)cc1	34	22	-39	27	46*	43*
Nc1c(N(Cc2ccco2)C(=O)COc2ccccc2)c(=O)[nH]c(=O)n1Cc1ccccc1	12	1	x	9	3	x
SMILES	tim23-1 inh	NALP3 yeast inh	SKKanGAS inh	TIM10 inh	tim10-1 inh	tim10-1 confirm
Cc1nn(C(C)C(=O)NC2CCC(C)CC2)c(=O)c2nn(-c3ccccc3)c(C)c12 (configuration not stated)	27	-2	-4	15	41*	11
O=[N+]([O-])c1cc(/C=N\O)ccc1Oc1ccc(F)cc1	42	10	5	15	46*	20
O=C(Nc1cccc2ccccc12)N1N=CCC1c1ccccc1 (configuration not stated)	42	9	1	23	44*	29
Cn1c(=O)n(C)c2cc([N+](=O)[O-])c(N3CCN(C(=O)c4cccc(Cl)c4)CC3)cc21	27	13	-5	26	41*	22
Cc1cc(C)nc(Nc2nc3ccccc3[nH]2)n1	16	34	0	40	2	x
Cc1ccc(C(=O)Nc2ccc(C(=O)N/N=C/c3c[nH]c4ccccc34)cc2)cc1	-12	13	10	18	16	x
Cc1cccc(NC(=O)COC(=O)c2nn(C)c(=O)c3ccccc23)c1C	19	18	x	4	5	x
Cn1cc([N+](=O)[O-])c(C(=O)Nc2cc(Oc3ccccc3)cc([N+](=O)[O-])c2)n1	x	x	7	x	x	x
O=C(NCCCNc1ccc(C(F)(F)F)cc1[N+](=O)[O-])c1ccc(Cl)cc1	9	38	17	-4	46*	-2
COc1cccc(C(=O)Nc2cccc(-c3nc4ncccc4o3)c2C)c1	0	14	-2	17	2	x
COc1cc2c(cc1OC)CN(c1ccc([N+](=O)[O-])cc1Cl)CC2	37	20	-3	30	41*	50*
O=C(CN1C(=O)/C(=C/c2ccccc2)SC1=S)N1CCN(CCc2ccccn2)CC1	40	5	-1	18	42*	30
O=C(Nc1ccc2c(c1)OCO2)Nc1cnccn1	11	10	4	-11	-4	x
COc1cc(/C=C2\C(=N)N3N=C(S(=O)(=O)CC(C)C)SC3=NC2=O)ccc1OC(=O)c1ccco1	19	1	34	14	41*	5
COc1ccc(Cn2c(SCc3cc(C)ccc3C)nc3cc(OC)c(OC)cc3c2=N)cc1	3	29	109*	-39	59*	34*
Cc1ccc2nc(NC(=O)CN3C(=O)NC4(CCCCC4)C3=O)sc2c1	19	0	-5	14	-3	x
CCc1nnc(NC(=O)CCC(=O)N2CCN(c3cccc(Cl)c3)CC2)s1	9	-3	-10	-1	4	x
COC(=O)c1cn(C(=O)c2ccc(OC)cc2)c2ccccc12	42	25	-1	12	42*	18
Cc1cc(C)n(CCC(=O)N/N=C/c2ccc(O)cc2)n1	8	7	-11	-12	16	x
COc1ccccc1NS(=O)(=O)c1ccc(-c2cnc(C3CC3)o2)cc1	26	18	-15	-11	31	x
N#Cc1nc(COc2ccc(Cl)cc2Cl)oc1N1CCOCC1	30	19	-4	32	41*	25
COc1ccc(NC(=O)Nc2nnc(Cc3ccc(F)cc3)s2)cc1	17	3	-5	8	27	x
